Results published in ChEMBL document CHEMBL3988442, “University of Dundee, Small-Polar-MMV Screening Library” (2021).
Screen size: about 38,000 compounds; about 1,200 (3.2%) showed an effect of 50% or more. The median lay at about -58%. The full list was thinned out, with strong results kept by preference.

These compounds were tested on Plasmodium falciparum (assay: Calibr Malaria Delayed Death Assay SOP). Settings: concentration 4.99e-06 (unit not given; other assays of the set use mol/L).
Format: functional, organism-based
Design: scale not given: in the data most compounds retested in dose-response had high values

SMILES | Percent Effect [%]
Cc1cc(Br)ccc1NCc1ccc(C(=O)N(C)C)[nH]1 | -35.81
CN(Cc1cccc(F)c1)C(=O)CS(=O)(=O)Cc1c(Cl)cccc1Cl | 82.58
COc1ccc(-c2cc(C3CCN(C(C)=O)CC3)ccn2)cc1 | -100.7
CC(C(=O)NN1CCOCC1)n1nc(C(F)(F)F)c(Cl)c1C1CC1 (stereo unspecified) | -94.38
O=C(O)C(F)(F)F.O=C(O)C(F)(F)F.c1csc(CN2CCC3(CC2)CCN(CC2CC2)CC3)n1 | 31.82
O=C(c1cccc(Cl)c1Cl)N1CCN(CC(O)Cn2cccn2)CC1 (stereo unspecified) | -16.31
Cc1ccc(N2N=C(C(=O)O)S(=O)(=O)c3cccnc32)cc1 | -91.48
O=C(NCCc1ccncc1)c1cccnc1OCC(F)(F)F | -160.3
Cc1sc(NS(=O)(=O)c2ccccc2)nc1C(=O)NC1CC1 | -59.95
O=C(C1CC(c2ccccc2)=NO1)N1CCc2ccccc21 (stereo unspecified) | -20.98
CCS(=O)(=O)N1Cc2ncn(CC3CC3)c2C(COCC2CC2)C1.O=C(O)C(F)(F)F (stereo unspecified) | -83.39
Cc1cccc(NC(=O)N2CCn3cnc(COCC4CC4)c3C2)c1 | -185.1
COCCN1CC2(CCCN(c3ncc(Cl)cc3F)C2)CCC1=O (stereo unspecified) | -14.43
CC(NCc1cccc(COC2CCCC2)c1)c1cnn(C)c1 (stereo unspecified) | 19.99
Cc1sc2nc(C(F)(F)F)nc(N3CCC(NS(C)(=O)=O)CC3)c2c1C | 27.92
O=C1NCCN1C1CCN(c2ccnc(-c3ccccc3)n2)CC1 | -68.77
O=C(NCC1(O)CCOC1)NCC1(c2ccccc2Cl)CC1 (stereo unspecified) | 1.417
CCN(CC)C(=O)c1ccc(-n2ncc(C#N)c2N)cc1 | -24.17
COc1cccc(CC(=O)N2CCCSCC2CN2CCCC2)c1 (stereo unspecified) | 54.27
Cc1nc(C)c2c(n1)CCN(Cc1ccco1)CC2 | -20.07
CNc1c(NCc2ccco2)c(=O)c1=O | -69.06

SMILES | Percent Effect [%]
CNc1cc(C)nc(-c2cc(NC3CCNCC3)nc3[nH]ccc23)n1 | -52.32
CCc1nnc2n1CCN(Cc1nc3c(F)cccc3[nH]1)C2 | -34.12
CCn1ccnc1C1CCN(Cc2c(F)cccc2F)CC1 | -140
COCCNS(=O)(=O)c1cccc2c1CN(C(=O)c1cc(C)on1)CC2 | -82.56
Cc1ccc2c(n1)N(CCn1cccn1)CCN(CC1CC1)C2.O=C(O)C(F)(F)F.O=C(O)C(F)(F)F | 77.61
CC(C)(C)OC(=O)N1CCN(S(=O)(=O)CCCC#N)C2(CCCCC2)C1 | -7.011
CCN(CC)Cc1ccc(C(=O)NC2CCc3cc(Br)ccc32)o1 (stereo unspecified) | 46.2
Cn1cccc1C(O)CNC(=O)COc1ccccc1F (stereo unspecified) | -31.9
Cc1nc(NCc2coc(-c3ccccc3)n2)cc(C2CCNCC2)n1 | -7.041
CN1CCCC1c1ccc(C(=O)Nc2c3c(nn2C)CCC3)s1 (stereo unspecified) | -68.39
CC(c1ccc(F)cc1F)N1CCN(CCN2CCCC2=O)CC1 (stereo unspecified) | -15.63
O=C(c1ccc(F)c(Cl)c1)N1C[C@@H]2CC[C@H](C1)N(Cc1ccccc1)C2 | 73.05
CC(NCCCN1CCCC1=O)c1ccc(F)cc1N(C)C (stereo unspecified) | -66.62
O=C(N[C@@H]1CN(Cc2cccc(F)c2)C[C@H]1O)c1cscn1 | -187.1
CC(=O)Nc1ccc(CNCc2cccnc2N(C)C)cc1 | -87.09
Cn1cc(C[C@H]2[C@H](O)CCN2Cc2ccncc2)cn1.O=C(O)C(F)(F)F.O=C(O)C(F)(F)F | -36.65
COc1ccc(CN2CCCC(Cn3nc(C)nc3C)C2)cc1F (stereo unspecified) | -17.07
CCCN1CCCn2nc(CNS(=O)(=O)c3ccc(F)cc3)cc2C1 | -65.3
Cc1cccc(S(=O)(=O)NCC(C)N2CCN(C)CC2)c1Cl (stereo unspecified) | 80.79
CC(C)c1nnc(CN(C)Cc2ccccc2-c2ccccc2)o1 | -137.8
CC(NC(=O)N1CCN(c2cccs2)CC1)c1ccc(C#N)cc1 (stereo unspecified) | 61

SMILES | Percent Effect [%]
COc1ccc(C(C)NCc2scnc2C)cc1Cn1cccn1 (stereo unspecified) | -18.73
COc1ccc(C(=O)Nc2ccc3ncn(C(C)C)c(=O)c3c2)cc1 | 33.29
NCc1ccnc(Oc2ccccc2)c1 | -83.78
CC(C)NC(=O)CCN1CCCC1c1cccc2c1OCCO2 (stereo unspecified) | 52.1
Cc1noc(C)c1CN1CCCC(CN(C(=O)OC(C)(C)C)C(C)C)C1 (stereo unspecified) | 52.41
CC(C)CNC(=O)c1cccc(Oc2ccc3nncn3n2)c1 | -53.64
Cc1nc(CSCc2ccc(OCC(F)(F)F)nc2)no1 | -117.9
CC(NC(=O)NCC1(c2ccc(F)cc2)CCCC1)c1nncn1C (stereo unspecified) | -7.891
O=c1c(CN2CCSCC2)coc(O)c1CN1CCCC1 | -11.49
O=C(O)C(F)(F)F.c1cnc(N2C[C@H]3CCN(CC4CC4)C[C@H]3C2)cn1 | 16.16
CC(C)Nc1nc(N2CCCC2)nc2c1CCN(S(C)(=O)=O)CC2.O=C(O)C(F)(F)F.O=C(O)C(F)(F)F | 51.48
c1ccc(-c2cnc(CN3CCn4c(nnc4C4CC4)C3)o2)cc1 | -11.2
N[C@H]1CN(C(=O)c2ccc(Cl)cc2O)C[C@@H]1C1CC1 | 32.78
CCOC(=O)Cc1csc(NC(=O)c2cc(=O)c(OC)c[nH]2)n1 | -55.6
O=c1[nH]nc2c(S(=O)(=O)N3CCCCC3)cccn12 | -53.1
CN1C(Cn2cccn2)C[C@@H]2CN(Cc3cccnc3)CC[C@@H]21.O=C(O)C(F)(F)F.O=C(O)C(F)(F)F.O=C(O)C(F)(F)F.O=C(O)C(F)(F)F (stereo partly specified) | 11.1
CN1CCn2c(-c3cnn(C)c3)cnc2C12CCN(CC1CC1)CC2.O=C(O)C(F)(F)F.O=C(O)C(F)(F)F.O=C(O)C(F)(F)F | -83.71
O=C1CC(CNc2cncc(Cl)n2)c2ccccc2N1 (stereo unspecified) | 64.58
Cc1n[nH]cc1CNC1(Cc2ccc(Br)cc2)CCCCC1 | 36.65
